Out of some 5,500 compounds screened, about 2,000 (36%) were called active. About 18% were inconclusive and are not listed. No stated cut-off is given here; in the data, active means normalized growth mostly below about 0.91 (no sharp cut-off); inconclusive means no clear call, values can overlap the other calls; inactive means mostly above about 0.92. The list shows a part of the results.
Assay: chemical genetic growth profiling, strain panel (AID 1159580);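 further: tested at 20 µM; growth read once vehicle control cultures reached saturation at 30 °C; 1 = growth at the plate median or of vehicle wells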
Details: growth OD
[1] = S. cerevisiae deletion strains, locus YAL013W, strain DEP1, stronger effect = lower value
[2] = S. cerevisiae deletion strains, locus YBR021W, strain FUR4, stronger effect = lower value
[3] = S. cerevisiae deletion strains, locus YBR229C, strain ROT2, stronger effect = lower value
[4] = S. cerevisiae deletion strains, locus YCL029C, strain bik1, stronger effect = lower value
[5] = S. cerevisiae deletion strains, locus YDL035C, strain GPR1, stronger effect = lower value
[6] = S. cerevisiae deletion strains, locus YDL074C, strain BRE1, stronger effect = lower value
[7] = S. cerevisiae deletion strains, locus YDL101C, strain DUN1, stronger effect = lower value
[8] = S. cerevisiae deletion strains, locus YDL185W, strain tfp1, stronger effect = lower value
[9] = S. cerevisiae deletion strains, locus YDL192W, strain arf1, stronger effect = lower value
[10] = S. cerevisiae deletion strains, locus YDR101C, strain arx1, stronger effect = lower value
[11] = S. cerevisiae deletion strains, locus YDR162C, strain NBP2, stronger effect = lower value
[12] = S. cerevisiae deletion strains, locus YDR318W, strain mcm21, stronger effect = lower value
[13] = S. cerevisiae deletion strains, locus YDR388W, stronger effect = lower value
[14] = S. cerevisiae deletion strains, locus YDR502C, strain sam2, stronger effect = lower value
[15] = S. cerevisiae deletion strains, locus YER110C, stronger effect = lower value
[16] = S. cerevisiae deletion strains, locus YER155C, strain BEM2, stronger effect = lower value
[17] = S. cerevisiae deletion strains, locus YER167W, strain BCK2, stronger effect = lower value
[18] = S. cerevisiae deletion strains, locus YGL078C, strain dbp3, stronger effect = lower value
[19] = S. cerevisiae deletion strains, locus YGL086W, strain mad1, stronger effect = lower value
[20] = S. cerevisiae deletion strains, locus YGL248W, strain PDE1, stronger effect = lower value
[21] = S. cerevisiae deletion strains, locus YGR078C, strain PAC10, stronger effect = lower value
[22] = S. cerevisiae deletion strains, locus YGR135W, strain pre9, stronger effect = lower value
[23] = S. cerevisiae deletion strains, locus YGR252W, strain gcn5, stronger effect = lower value
[24] = S. cerevisiae deletion strains, locus YHR079C, strain IRE1 (second series), stronger effect = lower value
[25] = S. cerevisiae deletion strains, locus YHR094C, strain hxt1, stronger effect = lower value
[26] = S. cerevisiae deletion strains, locus YHR129C, strain ARP1, stronger effect = lower value
[27] = S. cerevisiae deletion strains, locus YHR200W, strain rpn10, stronger effect = lower value
[28] = S. cerevisiae deletion strains, locus YIL066C, strain RNR3, stronger effect = lower value
[29] = S. cerevisiae deletion strains, locus YIL073C, strain SPO22, stronger effect = lower value
[30] = S. cerevisiae deletion strains, locus YIL125W, strain kgd1, stronger effect = lower value
[31] = S. cerevisiae deletion strains, locus YIR030C, strain dcg1, stronger effect = lower value
[32] = S. cerevisiae deletion strains, locus YJL095W, strain BCK1, stronger effect = lower value
[33] = S. cerevisiae deletion strains, locus YJL134W, strain LCB3, stronger effect = lower value
[34] = S. cerevisiae deletion strains, locus YJL168C, strain set2, stronger effect = lower value
[35] = S. cerevisiae deletion strains, locus YJL187C, strain SWE1 (second series), stronger effect = lower value
[36] = S. cerevisiae deletion strains, locus YJR075W, strain HOC1, stronger effect = lower value
[37] = S. cerevisiae deletion strains, locus YKL009W, strain mrt4, stronger effect = lower value
[38] = S. cerevisiae deletion strains, locus YKL068W, stronger effect = lower value
[39] = S. cerevisiae deletion strains, locus YKL085W, strain MDH1 (second series), stronger effect = lower value
[40] = S. cerevisiae deletion strains, locus YKL085W, strain MDH1, stronger effect = lower value
[41] = S. cerevisiae deletion strains, locus YKL190W, strain CNB1, stronger effect = lower value
[42] = S. cerevisiae deletion strains, locus YKR001C, strain vps1, stronger effect = lower value
[43] = S. cerevisiae deletion strains, locus YLR039C, strain RIC1, stronger effect = lower value
[44] = S. cerevisiae deletion strains, locus YLR058C, strain SHM2, stronger effect = lower value
[45] = S. cerevisiae deletion strains, locus YLR102C, strain apc9, stronger effect = lower value
[46] = S. cerevisiae deletion strains, locus YLR262C, strain YPT6, stronger effect = lower value
[47] = S. cerevisiae deletion strains, locus YLR268W, strain sec22, stronger effect = lower value
[48] = S. cerevisiae deletion strains, locus YLR330W, strain CHS5, stronger effect = lower value
[49] = S. cerevisiae deletion strains, locus YLR342W, strain FKS1 (second series), stronger effect = lower value
[50] = S. cerevisiae deletion strains, locus YLR371W, strain rom2, stronger effect = lower value
[51] = S. cerevisiae deletion strains, locus YLR418C, strain cdc73, stronger effect = lower value
[52] = S. cerevisiae deletion strains, locus YML016C, strain PPZ1, stronger effect = lower value
[53] = S. cerevisiae deletion strains, locus YML032C, strain rad52, stronger effect = lower value
[54] = S. cerevisiae deletion strains, locus YML124C, strain tub3, stronger effect = lower value
[55] = S. cerevisiae deletion strains, locus YMR078C, strain ctf18, stronger effect = lower value
[56] = S. cerevisiae deletion strains, locus YMR223W, strain ubp8, stronger effect = lower value
[57] = S. cerevisiae deletion strains, locus YMR263W, strain SAP30, stronger effect = lower value
[58] = S. cerevisiae deletion strains, locus YMR307W, strain GAS1, stronger effect = lower value
[59] = S. cerevisiae deletion strains, locus YNL067W, strain RPL9B, stronger effect = lower value
[60] = S. cerevisiae deletion strains, locus YNL128W, strain TEP1, stronger effect = lower value
[61] = S. cerevisiae deletion strains, locus YNL153C, strain GIM3, stronger effect = lower value
[62] = S. cerevisiae deletion strains, locus YNL233W, strain BNI4, stronger effect = lower value
[63] = S. cerevisiae deletion strains, locus YNL250W, strain rad50, stronger effect = lower value
[64] = S. cerevisiae deletion strains, locus YNL271C, strain bni1, stronger effect = lower value
[65] = S. cerevisiae deletion strains, locus YNL298W, strain CLA4, stronger effect = lower value
[66] = S. cerevisiae deletion strains, locus YNL307C, strain MCK1, stronger effect = lower value
[67] = S. cerevisiae deletion strains, locus YNL322C, strain KRE1, stronger effect = lower value
[68] = S. cerevisiae deletion strains, locus YNR052C, strain pop2, stronger effect = lower value
[69] = S. cerevisiae deletion strains, locus YOL006C, strain TOP1, stronger effect = lower value
[70] = S. cerevisiae deletion strains, locus YOL012C, strain htz1
[71] = S. cerevisiae deletion strains, locus YOL147C, strain pex11, stronger effect = lower value
[72] = S. cerevisiae deletion strains, locus YOR061W, strain CKA2, stronger effect = lower value
[73] = S. cerevisiae deletion strains, locus YOR069W, strain VPS5, stronger effect = lower value
[74] = S. cerevisiae deletion strains, locus YOR136W, strain idh2, stronger effect = lower value
[75] = S. cerevisiae deletion strains, locus YOR144C, strain elg1, stronger effect = lower value
[76] = S. cerevisiae deletion strains, locus YOR184W, strain ser1, stronger effect = lower value
[77] = S. cerevisiae deletion strains, locus YOR316C, strain cot1, stronger effect = lower value
[78] = S. cerevisiae deletion strains, locus YPL055C, strain LGE1, stronger effect = lower value
[79] = S. cerevisiae deletion strains, locus YPL241C, strain CIN2, stronger effect = lower value
[80] = S. cerevisiae deletion strains, locus YPR119W, strain clb2, stronger effect = lower value
[81] = S. cerevisiae deletion strains, locus YPR141C, strain kar3, stronger effect = lower value
[82] = S. cerevisiae deletion strains, locus YPR163C, strain tif3, stronger effect = lower value
[83] = S. cerevisiae deletion strains, locus YPR167C, strain met16, stronger effect = lower value
[84] = S. cerevisiae deletion strains, strain wtn01, stronger effect = lower value
[85] = S. cerevisiae deletion strains, locus YAL040C, strain CLN3, stronger effect = lower value
[86] = S. cerevisiae deletion strains, locus YCL061C, strain MRC1 (second series), stronger effect = lower value
[87] = S. cerevisiae deletion strains, locus YDR363W, strain ESC2, stronger effect = lower value
[88] = S. cerevisiae deletion strains, locus YER002W, strain NOP16, stronger effect = lower value
[89] = S. cerevisiae deletion strains, locus YNL175C, strain NOP13, stronger effect = lower value
[90] = S. cerevisiae deletion strains, locus YNL197C, strain WHI3, stronger effect = lower value
[91] = S. cerevisiae deletion strains, locus YNL224C, strain SQS1, stronger effect = lower value
[92] = S. cerevisiae deletion strains, locus YOR083W, strain WHI5 (second series), stronger effect = lower value

Measured: normalized growth

C[C@]12CCC3C(CC[C@H]4C[C@@H](O)CC[C@]34C)C1CC[C@@H]2O (stereo partly drawn)
inactive: [1] 1 | [2] 1.01 | [3] 1.03 | [4] 0.968 | [5] 0.864 | [6] 0.991 | [7] 1.01 | S. cerevisiae deletion strains, locus YDL134C, strain PPH21, stronger effect = lower value 1.02 | [8] 0.988 | [9] 0.996 | [10] 1.01 | S. cerevisiae deletion strains, locus YDR150W, strain NUM1, stronger effect = lower value 1.02 | [11] 0.958 | [12] 0.972 | [13] 1.03 | [14] 1.01 | S. cerevisiae deletion strains, locus YEL061C, strain CIN8, stronger effect = lower value 1.03 | [15] 1.01 | [16] 1.04 | [17] 0.986 | [18] 0.973 | [19] 0.954 | [20] 1.02 | [21] 1 | [22] 0.973 | S. cerevisiae deletion strains, locus YGR229C, strain SMI1, stronger effect = lower value 1.02 | S. cerevisiae deletion strains, locus YHR030C, strain SLT2, stronger effect = lower value 1.04 | [24] 0.993 | [25] 1.02 | [26] 1.03 | [27] 0.985 | [28] 0.953 | [29] 0.91 | [30] 1.02 | [31] 1.03 | [32] 1.01 | [33] 1.02 | [34] 1.03 | [35] 1 | S. cerevisiae deletion strains, locus YJR043C, strain POL32, stronger effect = lower value 0.965 | [36] 1.04 | [38] 1.02 | [39] 1.02 | [40] 1.02 | [41] 1.02 | [42] 0.964 | [44] 1.02 | [45] 1.02 | [47] 0.997 | [48] 1.03 | [49] 0.87 | [50] 0.994 | [51] 1.13 | [52] 1.03 | [53] 0.931 | [54] 1.03 | [55] 1.03 | [56] 0.953 | [57] 1.01 | [58] 1.02 | [59] 0.938 | [60] 1.01 | [61] 1.03 | [62] 1.02 | [63] 0.968 | [64] 1 | [66] 0.954 | [67] 1.03 | [69] 1.07 | [70] 1.81 | [71] 1.04 | [72] 0.99 | [73] 1.02 | [74] 1.02 | [75] 1.01 | [77] 1.03 | [78] 1.01 | [79] 1.02 | [80] 1.04 | [81] 1.04 | [82] 1.01 | [83] 1.02 | [84] 0.989 | S. cerevisiae strains, strain wild type, stronger effect = lower value 0.99
active: [23] 0.764 | [37] 0.793 | [43] 0.644 | [46] 0.507 | [65] 0.895 | [68] 0.88 | [76] 0.836

C[C@]12CC[C@H]3[C@@H](CCC4C[C@H](O)CC[C@@]43C)[C@@H]1CC[C@@H]2O (stereo partly drawn)
inactive: [1] 0.946 | [85] 1.02 | [86] 1 | [87] 0.987 | [88] 1 | [36] 1.06 | [57] 1.03 | [58] 0.977 | [60] 1.03 | [89] 1.02 | [90] 0.964 | [91] 1.01 | [67] 1.02 | [92] 0.966 | [78] 1.03 | [79] 1.03

C[C@]12CCC3C(CC[C@H]4C[C@H](O)CC[C@]34C)C1CC[C@@H]2O (stereo partly drawn)
inactive: [3] 1.01 | [4] 0.948 | [5] 0.883 | [6] 0.929 | [7] 0.938 | [8] 0.978 | [9] 0.965 | [10] 0.991 | [12] 0.948 | [13] 0.994 | [15] 1.01 | [16] 1.01 | [17] 1.02 | [19] 0.951 | [21] 0.908 | [24] 1.01 | [25] 1 | [26] 0.968 | [27] 0.987 | [28] 1 | [29] 0.875 | [30] 0.993 | [31] 0.991 | [33] 1.01 | [34] 1 | [35] 0.882 | [36] 0.981 | [38] 0.988 | [39] 1.01 | [40] 1.01 | [41] 1.02 | [44] 0.944 | [45] 1 | [47] 0.974 | [49] 0.814 | [50] 1.05 | [51] 0.894 | [52] 0.989 | [53] 0.924 | [54] 1.01 | [55] 0.988 | [56] 0.936 | [58] 0.798 | [59] 0.876 | [62] 0.904 | [63] 0.912 | [64] 0.942 | [69] 0.926 | [70] 1.56 | [71] 1.01 | [72] 0.985 | [73] 0.957 | [74] 0.984 | [75] 0.994 | [77] 0.992 | [80] 0.992 | [81] 1.02 | [83] 0.956 | [84] 0.961
active: [2] 0.803 | [11] 0.628 | [14] 0.899 | [18] 0.844 | [20] 0.882 | [22] 0.858 | [23] 0.756 | [32] 0.721 | [37] 0.813 | [42] 0.83 | [43] 0.538 | [46] 0.421 | [48] 0.891 | [65] 0.893 | [66] 0.885 | [68] 0.884 | [76] 0.82 | [82] 0.844

CC(=O)[C@H]1CCC2C3CC[C@H]4C[C@H](O)CC[C@]4(C)C3CC[C@@]21C (stereo partly drawn)
inactive: [1] 1.01 | [85] 0.979 | [86] 1 | [87] 1.04 | [88] 1 | [21] 1.01 | [58] 0.935 | [60] 1.01 | [61] 0.944 | [89] 0.993 | [90] 1.01 | [91] 1 | [92] 1 | [78] 0.98

Source: PubChem BioAssay AID1159580 (chemical genetic matrix, 2015)
